Experimental data published in PubChem BioAssay AID1159580 (chemical genetic matrix, 2015).
In all, about 5,500 compounds went through this assay and about 2,000 (36%) were called active. Inconclusive results (about 18%) are left out. The list shows a part of the results. A number with no mark means an inactive call. Cut-off read from the data, not from the text of the source: active = normalized growth mostly below about 0.91 (no sharp cut-off); inconclusive = no clear call, values can overlap the other calls; inactive = mostly above about 0.92.

Experiment: chemical genetic growth profiling, strain panel (AID 1159580);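 note: tested at 20 µM; growth read once vehicle control cultures reached saturation at 30 °C; 1 = growth at the plate median or of vehicle wells; lower values mean less growth of the strain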
Details: growth OD
[1] = S. cerevisiae deletion strains, locus YDL101C, strain DUN1, active compounds read low
[2] = S. cerevisiae deletion strains, locus YHR030C, strain SLT2, active compounds read low
[3] = S. cerevisiae deletion strains, locus YAL013W, strain DEP1, active compounds read low
[4] = S. cerevisiae deletion strains, locus YBR229C, strain ROT2, active compounds read low
[5] = S. cerevisiae deletion strains, locus YDR150W, strain NUM1, active compounds read low
[6] = S. cerevisiae deletion strains, locus YEL061C, strain CIN8, active compounds read low
[7] = S. cerevisiae deletion strains, locus YGR078C, strain PAC10, active compounds read low
[8] = S. cerevisiae deletion strains, locus YHR087W, strain rtc3, active compounds read low
[9] = S. cerevisiae deletion strains, locus YJR043C, strain POL32, active compounds read low
[10] = S. cerevisiae deletion strains, locus YJR075W, strain HOC1, active compounds read low
[11] = S. cerevisiae deletion strains, locus YLR039C, strain RIC1, active compounds read low
[12] = S. cerevisiae deletion strains, locus YLR058C, strain SHM2 (second series), active compounds read low
[13] = S. cerevisiae deletion strains, locus YLR085C, strain ARP6, active compounds read low
[14] = S. cerevisiae deletion strains, locus YLR262C, strain YPT6, active compounds read low
[15] = S. cerevisiae deletion strains, locus YML094W, strain GIM5, active compounds read low
[16] = S. cerevisiae deletion strains, locus YMR219W, strain ESC1, active compounds read low
[17] = S. cerevisiae deletion strains, locus YMR263W, strain SAP30, active compounds read low
[18] = S. cerevisiae deletion strains, locus YNL153C, strain GIM3, active compounds read low
[19] = S. cerevisiae deletion strains, locus YNL298W, strain CLA4 (second series), active compounds read low
[20] = S. cerevisiae deletion strains, locus YNL322C, strain KRE1, active compounds read low
[21] = S. cerevisiae deletion strains, locus YNR030W, strain Alg12, active compounds read low
[22] = S. cerevisiae deletion strains, locus YPL055C, strain LGE1, active compounds read low
[23] = S. cerevisiae deletion strains, locus YPL241C, strain CIN2, active compounds read low
[24] = S. cerevisiae deletion strains, locus YPR135W, strain CTF4, active compounds read low
[25] = S. cerevisiae strains, strain wild type, active compounds read low
[26] = S. cerevisiae deletion strains, locus YMR307W, strain GAS1, active compounds read low

SMILES: CC(C)(C)C1=C(C#N)C(c2c(Cl)cccc2Cl)C(C#N)=C(N)O1 (stereo not given)
- normalized growth (S. cerevisiae deletion strains, locus YAR019C, strain CDC15, active compounds read low): 0.987
- normalized growth (S. cerevisiae deletion strains, locus YBL105C, strain PKC1, active compounds read low): 0.99
- normalized growth (S. cerevisiae deletion strains, locus YBR135W, strain CKS1, active compounds read low): 0.992
- normalized growth (S. cerevisiae deletion strains, locus YBR136W, strain MEC1, active compounds read low): 0.989
- normalized growth (S. cerevisiae deletion strains, locus YBR160W, strain CDC28, active compounds read low): 0.996
- normalized growth (S. cerevisiae deletion strains, locus YDL017W, strain CDC7, active compounds read low): 0.99
- normalized growth (S. cerevisiae deletion strains, locus YDL028C, strain MPS1, active compounds read low): 0.997
- normalized growth [1]: 0.979
- normalized growth (S. cerevisiae deletion strains, locus YDL108W, strain KIN28, active compounds read low): 0.992
- normalized growth (S. cerevisiae deletion strains, locus YDL132W, strain cdc53, active compounds read low): 0.978
- normalized growth (S. cerevisiae deletion strains, locus YDL214C, strain PRR2, active compounds read low): 0.987
- normalized growth (S. cerevisiae deletion strains, locus YDR052C, strain DBF4, active compounds read low): 0.997
- normalized growth (S. cerevisiae deletion strains, locus YDR054C, strain cdc34, active compounds read low): 0.976
- normalized growth (S. cerevisiae deletion strains, locus YDR226W, strain ADK1, active compounds read low): 0.979
- normalized growth (S. cerevisiae deletion strains, locus YDR477W, strain SNF1, active compounds read low): 0.995
- normalized growth (S. cerevisiae deletion strains, locus YER123W, strain YCK3, active compounds read low): 0.996
- normalized growth (S. cerevisiae deletion strains, locus YER133W, strain GLC7, active compounds read low): 0.984
- normalized growth (S. cerevisiae deletion strains, locus YFL009W, strain cdc4, active compounds read low): 0.98
- normalized growth (S. cerevisiae deletion strains, locus YFL029C, strain CAK1, active compounds read low): 0.983
- normalized growth (S. cerevisiae deletion strains, locus YFR003C, strain YPI1, active compounds read low): 0.992
- normalized growth (S. cerevisiae deletion strains, locus YFR019W, strain FAB1, active compounds read low): 1
- normalized growth (S. cerevisiae deletion strains, locus YFR028C, strain CDC14, active compounds read low): 0.978
- normalized growth (S. cerevisiae deletion strains, locus YGR040W, strain KSS1, active compounds read low): 0.991
- normalized growth (S. cerevisiae deletion strains, locus YGR052W, strain FMP48, active compounds read low): 1.01
- normalized growth (S. cerevisiae deletion strains, locus YGR092W, strain DBF2, active compounds read low): 0.98
- normalized growth [2]: 0.983
- normalized growth (S. cerevisiae deletion strains, locus YHR079C, strain IRE1, active compounds read low): 0.891
- normalized growth (S. cerevisiae deletion strains, locus YHR082C, strain KSP1, active compounds read low): 1.09
- normalized growth (S. cerevisiae deletion strains, locus YHR205W, strain SCH9, active compounds read low): 0.913
- normalized growth (S. cerevisiae deletion strains, locus YIL147C, strain SLN1, active compounds read low): 0.993
- normalized growth (S. cerevisiae deletion strains, locus YJL095W, strain BCK1, active compounds read low): 0.894
- normalized growth (S. cerevisiae deletion strains, locus YJL128C, strain PBS2, active compounds read low): 0.925
- normalized growth (S. cerevisiae deletion strains, locus YJL157C, strain FAR1, active compounds read low): 1.01
- normalized growth (S. cerevisiae deletion strains, locus YJR016C, strain ILV3, active compounds read low): 0.984
- normalized growth (S. cerevisiae deletion strains, locus YJR066W, strain TOR1 (second series), active compounds read low): 0.983
- normalized growth (S. cerevisiae deletion strains, locus YJR066W, strain TOR1, active compounds read low): 1.1
- normalized growth (S. cerevisiae deletion strains, locus YKL048C, strain ELM1, active compounds read low): 0.922
- normalized growth (S. cerevisiae deletion strains, locus YKL067W, strain YNK1, active compounds read low): 0.988
- normalized growth (S. cerevisiae deletion strains, locus YKL101W, strain HSL1, active compounds read low): 0.961
- normalized growth (S. cerevisiae deletion strains, locus YKL193C, strain SDS22, active compounds read low): 0.989
- normalized growth (S. cerevisiae deletion strains, locus YKL203C, strain TOR2, active compounds read low): 1.07
- normalized growth (S. cerevisiae deletion strains, locus YLR113W, strain HOG1, active compounds read low): 0.885
- normalized growth (S. cerevisiae deletion strains, locus YLR133W, strain CKI1, active compounds read low): 1.02
- normalized growth (S. cerevisiae deletion strains, locus YLR403W, strain SFP1, active compounds read low): 0.944
- normalized growth (S. cerevisiae deletion strains, locus YML070W, strain DAK1, active compounds read low): 0.992
- normalized growth (S. cerevisiae deletion strains, locus YMR001C, strain CDC5, active compounds read low): 0.995
- normalized growth (S. cerevisiae deletion strains, locus YMR205C, strain PFK2 (second series), active compounds read low): 0.993
- normalized growth (S. cerevisiae deletion strains, locus YMR277W, strain FCP1, active compounds read low): 0.997
- normalized growth (S. cerevisiae deletion strains, locus YNL006W, strain LST8, active compounds read low): 0.975
- normalized growth (S. cerevisiae deletion strains, locus YNL020C, strain ARK1, active compounds read low): 1
- normalized growth (S. cerevisiae deletion strains, locus YNL161W, strain CBK1, active compounds read low): 0.982
- normalized growth (S. cerevisiae deletion strains, locus YNL183C, strain NPR1, active compounds read low): 1.06
- normalized growth (S. cerevisiae deletion strains, locus YNL207W, strain RIO2, active compounds read low): 0.986
- normalized growth (S. cerevisiae deletion strains, locus YNL222W, strain SSU72, active compounds read low): 0.989
- normalized growth (S. cerevisiae deletion strains, locus YNL307C, strain MCK1 (second series), active compounds read low): 1
- normalized growth (S. cerevisiae deletion strains, locus YOL078W, strain AVO1, active compounds read low): 0.994
- normalized growth (S. cerevisiae deletion strains, locus YOL136C, strain PFK27, active compounds read low): 1
- normalized growth (S. cerevisiae deletion strains, locus YOR061W, strain CKA2, active compounds read low): 1.01
- normalized growth (S. cerevisiae deletion strains, locus YOR119C, strain RIO1, active compounds read low): 1.04
- normalized growth (S. cerevisiae deletion strains, locus YOR231W, strain MKK1, active compounds read low): 1.02
- normalized growth (S. cerevisiae deletion strains, locus YOR329C, strain SCD5, active compounds read low): 0.993
- normalized growth (S. cerevisiae deletion strains, locus YPL031C, strain PHO85, active compounds read low): 0.992
- normalized growth (S. cerevisiae deletion strains, locus YPL153C, strain RAD53, active compounds read low): 1
- normalized growth (S. cerevisiae deletion strains, locus YPL204W, strain HRR25, active compounds read low): 1
- normalized growth (S. cerevisiae deletion strains, locus YPL209C, strain IPL1, active compounds read low): 0.993
- normalized growth (S. cerevisiae deletion strains, locus YPL256C, strain CLN2, active compounds read low): 0.94
- normalized growth (S. cerevisiae deletion strains, locus YPR025C, strain CCL1, active compounds read low): 0.992
- normalized growth (S. cerevisiae deletion strains, locus YPR106W, strain ISR1, active compounds read low): 0.981
- normalized growth (S. cerevisiae deletion strains, locus YPR111W, strain DBF20, active compounds read low): 0.966
- normalized growth (S. cerevisiae deletion strains, strain NNK1, active compounds read low): 0.963
- normalized growth (S. cerevisiae deletion strains, strain TSCII, active compounds read low): 0.991

SMILES: O=C1NC2(CCN(Cc3ccccc3)CC2)Oc2ccccc21
- normalized growth [3]: 0.999
- normalized growth [4]: 0.993
- normalized growth [1]: 0.949
- normalized growth [5]: 0.993
- normalized growth [6]: 1.02
- normalized growth [7]: 0.98
- normalized growth (S. cerevisiae deletion strains, locus YGR229C, strain SMI1, active compounds read low): 0.995
- normalized growth [2]: 1.04
- normalized growth [8]: 0.968
- normalized growth [9]: 1
- normalized growth [10]: 0.985
- normalized growth (S. cerevisiae deletion strains, locus YKL190W, strain CNB1, active compounds read low): 0.988
- normalized growth [11]: 0.984
- normalized growth [12]: 0.972
- normalized growth [13]: 1.14
- normalized growth [14]: 0.992
- normalized growth [15]: 1
- normalized growth [16]: 0.995
- normalized growth [17]: 1.03
- normalized growth [18]: 0.997
- normalized growth [19]: 0.955
- normalized growth [20]: 0.997
- normalized growth [21]: 0.975
- normalized growth (S. cerevisiae deletion strains, locus YOL006C, strain TOP1, active compounds read low): 0.918
- normalized growth [22]: 0.997
- normalized growth [23]: 1.1
- normalized growth [24]: 0.834
- normalized growth [25]: 0.983

SMILES: c1ccc(CN2CCC3(CCCc4ccccc43)CC2)cc1
- normalized growth (S. cerevisiae deletion strains, locus YAL040C, strain CLN3, active compounds read low): 1.02
- normalized growth (S. cerevisiae deletion strains, locus YCL061C, strain MRC1 (second series), active compounds read low): 0.938 (active)
- normalized growth (S. cerevisiae deletion strains, locus YDR363W, strain ESC2, active compounds read low): 0.805 (active)
- normalized growth (S. cerevisiae deletion strains, locus YER002W, strain NOP16, active compounds read low): 0.975
- normalized growth [7]: 0.976
- normalized growth [26]: 1
- normalized growth [18]: 0.817
- normalized growth (S. cerevisiae deletion strains, locus YNL175C, strain NOP13, active compounds read low): 0.993
- normalized growth (S. cerevisiae deletion strains, locus YNL197C, strain WHI3, active compounds read low): 0.983
- normalized growth (S. cerevisiae deletion strains, locus YNL224C, strain SQS1, active compounds read low): 1.01
- normalized growth (S. cerevisiae deletion strains, locus YOR083W, strain WHI5 (second series), active compounds read low): 0.874
- normalized growth [22]: 0.854 (active)
- normalized growth [23]: 0.955

SMILES: CC(C)(C)NC(=S)NC1CCN(Cc2ccccc2)CC1
- normalized growth [3]: 1.06
- normalized growth [4]: 0.997
- normalized growth (S. cerevisiae deletion strains, locus YCL061C, strain MRC1, active compounds read low): 1.03
- normalized growth [1]: 1.01
- normalized growth (S. cerevisiae deletion strains, locus YDL134C, strain PPH21, active compounds read low): 0.994
- normalized growth [5]: 0.969
- normalized growth [6]: 1.02
- normalized growth [7]: 1.01
- normalized growth [2]: 1.06
- normalized growth [8]: 0.986
- normalized growth [9]: 0.995
- normalized growth [10]: 0.994
- normalized growth [11]: 0.994
- normalized growth [12]: 0.983
- normalized growth [13]: 1.03
- normalized growth [14]: 0.985
- normalized growth [15]: 1.02
- normalized growth [16]: 1.01
- normalized growth [17]: 0.992
- normalized growth [26]: 0.987
- normalized growth [18]: 1.01
- normalized growth [19]: 1.01
- normalized growth [20]: 0.995
- normalized growth [21]: 1.03
- normalized growth [22]: 0.986
- normalized growth [23]: 1
- normalized growth [24]: 1.16
- normalized growth [25]: 0.981
